Experimental data reported in the supplement of paper PMC4206461.

The compounds below were run on Pseudomonas aeruginosa PA14 dppA1-A5 penta mutant + pBBR5.DppA1 (PA14_58350) (assay: respiration area under curve with compound as sole nitrogen source, 24 h (OmniLog AUC (arbitrary units)); higher = more respiration / better utilisation as nitrogen source, active = 2000 or more).
Experimental: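 Biolog Phenotype MicroArray plates PM6-PM8: each di/tripeptide is the sole nitrogen source. Tetrazolium reduction was read in the OmniLog for 24 h at 37°C and summarised as area under the respiration curve (arbitrary units). Values below 2000 count as no respiration. Strain is the SBP penta mutant complemented with DppA1 on a plasmid under its native promoter. Lys/His/Cys peptides are excluded.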

SMILES	respiration area under curve
CC(C)C[C@H](NC(=O)[C@@H](N)CCCN=C(N)N)C(=O)O (plate: PM6)	7900 (active)
C[C@H](N)C(=O)N[C@@H](CCC(N)=O)C(=O)O (plate: PM8)	10400 (active)
NCC(=O)N[C@@H](CC(N)=O)C(=O)O (plate: PM8)	14300 (active)
CSCC[C@H](NC(=O)CN)C(=O)O (plate: PM6)	50.7 (inactive)
N[C@@H](CCC(=O)O)C(=O)N[C@@H](Cc1ccc(O)cc1)C(=O)O (plate: PM6)	1030 (inactive)
CSCC[C@H](N)C(=O)N[C@@H](CC(=O)O)C(=O)O (plate: PM7)	4440 (active)

What follows are compounds tested on Pseudomonas aeruginosa PA14 dppBCDF deletion mutant (assay: respiration area under curve with compound as sole nitrogen source, 24 h (OmniLog AUC (arbitrary units)); higher = more respiration / better utilisation as nitrogen source, active = 2000 or more; extreme values may be limits of the assay).
Experimental: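 Biolog Phenotype MicroArray plates PM6-PM8: each di/tripeptide is the sole nitrogen source. Tetrazolium reduction was read in the OmniLog every 15 min for 24 h at 37°C and summarised as area under the respiration curve (arbitrary units). Values below 2000 count as no respiration. Strain is the dipeptide ABC transporter deletion mutant.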

SMILES	respiration area under curve
CC(C)C[C@H](NC(=O)[C@@H](N)CCCN=C(N)N)C(=O)O (plate: PM6)	8090 (active)
N[C@@H](CC(=O)O)C(=O)NCC(=O)O (plate: PM8)	0 (inactive)
CC(C)[C@H](NC(=O)[C@@H](N)Cc1ccc(O)cc1)C(=O)O (plate: PM8)	5040 (active)
N[C@@H](Cc1c[nH]c2ccccc12)C(=O)N[C@@H](CCC(=O)O)C(=O)O (plate: PM7)	0 (inactive)
N[C@@H](CO)C(=O)NCC(=O)O (plate: PM7)	1360 (inactive)
CC(C)[C@H](N)C(=O)N[C@@H](Cc1ccc(O)cc1)C(=O)O (plate: PM7)	3890 (active)
CC[C@H](C)[C@H](NC(=O)[C@@H](N)CCCN=C(N)N)C(=O)O (plate: PM6)	8310 (active)
NC(N)=NCCC[C@H](N)C(=O)N[C@@H](CC(=O)O)C(=O)O (plate: PM6)	7880 (active)
C[C@H](N)C(=O)N[C@@H](CCC(N)=O)C(=O)O (plate: PM8)	3540 (active)
NCC(=O)N[C@@H](CC(N)=O)C(=O)O (plate: PM8)	13800 (active)
CSCC[C@H](NC(=O)CN)C(=O)O (plate: PM6)	0 (inactive)
CC(C)[C@H](NC(=O)[C@@H](N)CC(N)=O)C(=O)O (plate: PM6)	4910 (active)
CSCC[C@H](N)C(=O)N[C@@H](Cc1ccccc1)C(=O)O (plate: PM7)	85 (inactive)
C[C@H](N)C(=O)N[C@@H](CCC(=O)O)C(=O)O (plate: PM6)	3750 (active)
CC[C@H](C)[C@H](N)C(=O)N[C@@H](CCCN=C(N)N)C(=O)O (plate: PM6)	8420 (active)
O=C(O)[C@H](CO)NC(=O)[C@@H]1CCCN1 (plate: PM8)	1290 (inactive)
CC[C@H](C)[C@H](N)C(=O)N[C@@H](Cc1c[nH]c2ccccc12)C(=O)O (plate: PM6)	76.8 (inactive)

SMILES	respiration area under curve
CC[C@H](C)[C@H](N)C(=O)N[C@@H](CC(C)C)C(=O)O (plate: PM8)	924 (inactive)
N[C@@H](CCC(=O)O)C(=O)N[C@@H](Cc1ccc(O)cc1)C(=O)O (plate: PM6)	44 (inactive)
CC[C@H](C)[C@H](NC(=O)[C@@H](N)Cc1ccccc1)C(=O)O (plate: PM7)	6010 (active)
C[C@@H](O)[C@H](N)C(=O)N[C@@H](CCCN=C(N)N)C(=O)O (plate: PM7)	13800 (active)
O=C(O)CNC(=O)[C@@H]1CCCN1 (plate: PM7)	217 (inactive)
NCC(=O)N[C@@H](CO)C(=O)O (plate: PM6)	2360 (active)
C[C@H](N)C(=O)N[C@H](C(=O)O)[C@@H](C)O (plate: PM6)	1650 (inactive)
CC(C)C[C@H](N)C(=O)N[C@@H](CO)C(=O)O (plate: PM7)	11800 (active)
CC[C@H](C)[C@H](N)C(=O)N[C@@H](CO)C(=O)O (plate: PM6)	156 (inactive)
CC(C)CC(N)C(=O)NC(Cc1c[nH]c2ccccc12)C(=O)O (stereo not given) (plate: PM7)	7610 (active)
CSCC[C@H](N)C(=O)N[C@@H](CC(=O)O)C(=O)O (plate: PM7)	1590 (inactive)
N[C@@H](Cc1ccccc1)C(=O)N[C@@H](CC(=O)O)C(=O)O (plate: PM8)	0 (inactive)
N[C@@H](Cc1c[nH]c2ccccc12)C(=O)N[C@@H](CC(=O)O)C(=O)O (plate: PM7)	0 (inactive)
C[C@@H](O)[C@H](N)C(=O)N[C@@H](CO)C(=O)O (plate: PM8)	0 (inactive)
C[C@H](NC(=O)[C@@H](N)CO)C(=O)O (plate: PM7)	2670 (active)
CC(C)[C@H](N)C(=O)N[C@@H](C)C(=O)O (plate: PM8)	207 (inactive)
CC(C)C[C@H](NC(=O)[C@@H](N)Cc1ccc(O)cc1)C(=O)O (plate: PM7)	5310 (active)
